Consider 8 molecules from PubChem BioAssay (NCI).

The panel holds about 83,000 compounds, 20% with a hit somewhere; the sample as a whole holds those more often.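 Activity criterion: percent growth below 10, measured after cells in 96-well plates were exposed to a single compound concentration for 48 hours.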 Values without a mark were called inactive. The source made the active and inactive calls.

Test in all cases: NCI-60 one-dose screen, 48 h (100 = growth as untreated, 0 = no growth, -100 = all killed)
Settings in all cases: 10 µM unless noted

The test system of assay [1] is RPMI-8226 leukemia.
In assay [2] the test system is OVCAR-8 ovarian.
For assay [3], the system named is OVCAR-5 ovarian.
The subject of assay [4] is OVCAR-4 ovarian.
The test system of assay [5] is SK-OV-3 ovarian.
Assay [6] deals with IGROV1 ovarian.
Assay [7] concerns OVCAR-3 ovarian.
Assay [8] has as its system HS 578T breast.
Assay [9] concerns T-47D breast.
Assay [10] has as its system BT-549 breast.
Assay [11] concerns MDA-MB-435 melanoma.
Assay [12] has as its system SW-620 colon.
For assay [13], the system named is MCF7 breast.
Assay [14] deals with HCT-116 colon.
Assay [15] relates to HCC-2998 colon.
In assay [16] the test system is KM12 colon.
In assay [17] the test system is NCI/ADR-RES ovarian.

With `CCCCCCCCCCCCCCCCCCOc1ccc(CC(=O)OCC[N+](C)(C)C)cc1`, the growth in [1] was 91.7%; in assay [2], 107%; in [3] it was 96.8%; in assay [4], 97.3%; in assay [5], 107%; in [6], 91%. The growth in assay [7] was 115%; in [8] it was 99.6%; in [9] it was 99.5%; in assay [10] it was 95.8%; in [11] it was 100%; in [12] it was 99.9%. Also, the growth in assay [13] is 95.8%; in assay [14], 93%; in assay [15], 95.4%; in assay [16], 96.8%.

Take `CC(=O)OC[C@H]1OC(Sc2sc(C(=O)c3ccc(Br)cc3)c(N)c2-c2nc3ccccc3s2)[C@H](OC(C)=O)[C@@H](OC(C)=O)[C@H]1OC(C)=O` (stereo not given in full): the growth was 65.5% in assay [1]; 80.3% in assay [2]; 105% in [3]; 46.9% in assay [4]; 57.3% in assay [5]; 68.8% in [6]. In addition, the growth in assay [7] is 67.1%; in [8] it was 95.4%; in [9], 67.4%; in [10], 90.2%; in assay [11], 91.7%; in assay [12], 104%. The growth in assay [13] was 94.6%; in assay [14], 91.3%; in assay [15], 98.8%; in assay [16] it was 95.7%.

As for `O=c1ccc(N=Nc2ccccc2)ccc1Cl`, the growth was 25.1% in [1]; 38.9% in assay [2]; 120% in assay [3]; 84.6% in assay [4]; 93.8% in assay [5]; 80.7% in [6]. The growth in [7] was 23.7%; in [8], 92.4%; in [17], -4.66% (active); in [9], 42.4%; in assay [10], 135%; in assay [11], 40.6%. The growth in assay [12] was -3.18% (active); in assay [13], 17.6%; in assay [14], 13.7%; in assay [15] it was 35%; in [16], 74.6%.

Turning to `COc1ccc(-c2conc2-c2ccccc2)cc1`, the growth is 32.7% in [1]; 18.1% in [2]; 27.7% in assay [3]; 47.8% in [4]; 38.2% in [5]; -28.5% (active) in [7]. In addition, the growth in assay [8] was 7.75% (active); in assay [17], 6.05% (active); in assay [9], 52.8%; in assay [10], 29.6%; in [11], -45.4% (active); in assay [12] it was 19.8%. Further, the growth in assay [13] is 16%; in [14], 12.3%; in assay [15], 19.5%; in assay [16], 9.21% (active).

With `COc1cc(CCCO)c(OC)c(OC)c1OC`, the growth in [1] is 112%; in assay [2], 107%; in assay [3], 103%; in assay [4] it was 102%; in assay [5], 107%; in assay [6], 109%. Moreover, the growth in assay [7] was 111%; in assay [8] it was 102%; in [9], 99.4%; in assay [10] it was 107%; in assay [11], 102%; in [12], 105%. Further, the growth in assay [13] was 104%; in assay [14], 106%; in assay [15] it was 103%; in assay [16], 105%.

Regarding `NS(=O)(=O)c1ccc(-n2nc(-c3ccc(Cl)cc3)c3ccccc3c2=O)cc1`, the growth in assay [1] is 84.6%; in assay [2], 96.9%; in [3] it was 93.7%; in assay [4], 93.7%; in [5] it was 96.9%; in [6], 75.5%. The growth in assay [7] is 108%; in assay [8], 88.7%; in [17], 86.2%; in assay [9], 76.8%; in assay [10] it was 157%; in assay [11] it was 112%. Also, the growth in assay [12] is 105%; in [13] it was 88.6%; in [14], 88.2%; in [15] it was 107%; in assay [16] it was 97.1%.

Take `Cc1nc(NC(=O)COc2ccc(/C=C3\Cc4ccc(Cl)cc4C3=O)cc2)sc1C`: the growth was 103% in [1]; 105% in [3]; 113% in assay [4]; 114% in [5]; -69.8% (active) in assay [6]; 105% in assay [7]. Moreover, the growth was 139% in [8]; 96.3% in assay [17]; 109% in assay [9]; 328% in assay [10]; 96.8% in [11]; 107% in assay [12]. Moreover, the growth was 88.6% in assay [13], 109% in [14], 90.9% in [15] and 119% in assay [16].

On to `COc1cc(C(=O)N/N=C/c2cc3cc(OCc4ccccc4)ccc3nc2OC)cc(OC)c1OC`, for which the growth in assay [1] is 35.6%; in assay [2], 68.4%; in assay [3], 86.9%; in assay [4], 63.4%; in [5] it was 91.1%; in assay [7] it was 99.4%. Besides, the growth in [8] was 61.2%; in [17], 82.2%; in assay [9], 54.3%; in assay [10] it was 73.4%; in assay [11] it was 88.3%; in assay [12] it was 91.6%. Further, the growth in [13] was 78.4%; in assay [14] it was 85.7%; in assay [15], 96.7%; in assay [16] it was 96.2%.
